Experimental data from PubChem BioAssay (NCATS).
The list shows a part of the results. Inconclusive results are not listed. Activity calls are given as the source filed them. Calls come from the whole dose curve; as a rule, active = well fitted inhibition curve with a large enough effect; inconclusive = small, poorly fitted or top-dose-only effect, or effect the other way; inactive = no such curve, though single readings can be large or run the other way.

Experiment: qHTS Assay for Inhibitors of Fructose-1,6-bisphosphate Aldolase from Giardia Lamblia: Giardia lamblia growth inhibition (AID 2785);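 note: trophozoites exposed to compound for 48 h at 37 °C; nearly all actives have a fitted effect of over 70% in size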
Conditions: Giardia lamblia trophozoite growth inhibition; series mostly up to 57.5 µM; activity change, negative = inhibition: at the top concentration
Excerpt: NIH Chemical Genomics Center [NCGC]
NIH Molecular Libraries Probe Production centers Network [MLPCN]
Assay Provider: Osnat Herzberg, University of Maryland
The objective of this project is to obtain compounds that inhibit Giardia lamblia growth. G. lamblia is a human pathogen which afflicts impoverished nations; it is the most common cause of outbreaks of diarrhea in the United States. During the course of our study of potential drug targets in Giardia, we have identified the Class II (Zn2+ functions in electrophilic catalysis) fructose-1,6-bisphosphate aldolase (FBPA) as an excellent candidate for drug targeting. FBPA is a key glycolytic pathway enzyme, essential for G. lamblia survival. The human FBPA belongs to the Class I aldolases, which have a different substrate binding site structure and a radically different catalytic mechanism (employing a lysine-Schiff base intermediate). Therefore, affinity-based or mechanism-based inhibitors of the Giardia FBPA are expected not to interfere with the catalytic function of the human FBPA.
A glyceraldehyde-3-phosphate dehydrogenase/triose phosphate isomerase/NAD/arsenate coupled assay was adapted to the 1536-well HTP format for use in the primary screen. This was done by coupling it to a diaphorase/resazurin/resorufin reaction that can be monitored by fluorescence (excitation, 544 nm; emission, 590 nm). Compounds identified in this screen will be further evaluated by coupling the glycerol-3-phosphate/triose phosphate isomerase/NADH assay to a phenazine methosulfate/tetranitroblue tetrazolium color reaction. False positives due to the dehydrogenases and diaphorase inhibition will be eliminated, and selectivity assay will triage inhibitors of mammalian triose phosphate isomerase and the Class I FBPA. G. lamblia FBPA inhibitors identified by the in vitro analyses will be examined for growth inhibition of Giardia trophozoites, and for cytotoxicity in human cells.
This assay addresses whether hits in the primary screen can inhibit growth of giardia lamblia trophozoites.
Trophozoites of the G. lamblia isolate WB (33) were grown at pH 7.0 in modified TYI-S-33 medium. Detachment of trophozoites for preparation of inocula was achieved by chilling the cultures on ice for 20 min.
2uL/well media was dispensed per well into 1536-well white solid-bottom plates using a Multidrop Combi dispenser (Thermo Scientific). Subsequently, 23 nL/well compound solutions or DMSO controls were dispensed to the assay plates containing media via a pintool workstation (Kalypsys, San Diego) to avoid the potential contamination to the compound source plates. Unless otherwise noted, Giardia trophozoids suspended in media were dispensed as 100 cells/well in 4uL volumes. The plates were covered with plastic low-evaporation lids, individually sealed in Type A Bio-Bags and incubated at 37C for 48 hours. Following incubation, 4uL/well of ATPlite reagent was dispensed with a Multidrop Combi dispenser. The assay plates were briefly centrifuged at 1000 RPM and luminescence signal was detected on a ViewLux plate reader (PerkinElmer) after 20 min incubation at room temperature.
Keywords: Fructose-bisphosphate aldolase, FBPA , Giardia lamblia , Giardia, HTS, Inhibitors
% is set by controls: 0 for no effect and ±100 for the full control effect; potency is the fitted concentration of half-maximal effect.

| SMILES | activity change, negative = inhibition | Potency |
| --- | --- | --- |
| COc1cc(CN2CCN(Cc3ccc(C)cc3)CC2)c([N+](=O)[O-])cc1OC | -29.9% (inactive) | – |
| Clc1cccc(CN2COc3c(cc(Cl)c4cccnc34)C2)c1 | -13.7% (inactive) | – |
| Cn1c(=O)[nH]c(=O)c2c1[nH]c(=S)n2Cc1ccccc1 | 4.88% [at 10.4 µM] (inactive) | – |
| CCN(CC(=O)Nc1ccc(S(=O)(=O)N2CCCC2)cc1)CC(=O)Nc1cccc(OC)c1 | -24.9% (inactive) | – |
| C=CCc1cc(C)ccc1OCCCn1ccnc1 | 5.83% [at 10.4 µM] (inactive) | – |
| COc1ccc(Cl)cc1C(=O)NNC(=O)c1nc2nc(C)cc(C)n2n1 | -17.9% (inactive) | – |
| Cc1nnc(N/N=C/c2ccccn2)[nH]c1=O | – | 25.1 µM (active) |
| O=C(Nc1ccccc1Cl)O/N=C(/c1ccccc1)c1ccccn1 | – | 22.4 µM (active) |
| Cc1cc(C)n(-c2ccc(Cl)c(C(=O)O)n2)n1 | 26.5% (inactive) | – |
| CSc1n[nH]c(=S)n1N | 10.6% (inactive) | – |
| O=C(Nc1nnc(-c2ccco2)o1)c1ccc(S(=O)(=O)N2CCOCC2)cc1 | 7.93% [at 10.4 µM] (inactive) | – |
| O=[N+]([O-])c1cc([N+](=O)[O-])c2cccnc2c1O | 25.3% (inactive) | – |
| CN1CCN(CCCCOc2ccccc2-c2ccccc2)CC1 | 45.3% (inactive) | – |
| Cc1ccc(OCCCCc2c(C)n[nH]c2C)cc1 | 7.15% [at 10.4 µM] (inactive) | – |
| Cc1cccc(C)c1OCCN1CCOCC1 | 14.9% [at 10.4 µM] (inactive) | – |
| CN1C(=O)/C(=C\c2ccc(-c3ccccc3)o2)SC1=S | -13.3% [at 38.3 µM] (inactive) | – |
| COc1ccc(N=Nc2c(-c3ccc(OC)cc3)[nH]oc2=O)cc1 | -15.5% (inactive) | – |
| COc1ccc(C(=O)NC(=S)N2CCCCC2c2cccnc2)cc1OC (stereo not given) | -19.9% (inactive) | – |
| CN1CCCc2cc(C#N)c(=O)[nH]c21 | 27.9% (inactive) | – |
| O=c1nc(N/N=C/c2ccco2)cn[nH]1 | -5.51% (inactive) | – |

| SMILES | activity change, negative = inhibition | Potency |
| --- | --- | --- |
| COc1ccccc1CN1CCN(Cc2cc(OC)c(OC)cc2OC)CC1 | 59.3% (inactive) | – |
| C=CCNC(=S)/N=c1/ccccn1Cc1ccccc1 | 3.99% [at 10.4 µM] (inactive) | – |
| CC(C)(c1ccccc1)c1ccc(OCCN2CCCC2)cc1 | -13.4% (inactive) | – |
| CC(=O)NC1CCN(CC(=O)Nc2nccs2)CC1 | -10.3% [at 10.4 µM] (inactive) | – |
| COC(=O)CC1=NN(c2nc(C)cc(C)n2)C(=O)C1 | 4.58% [at 38.3 µM] (inactive) | – |
| CCN(CC(=O)NC(=O)NCc1ccccc1)Cc1nc2ccccc2c(=O)[nH]1 | -29.8% (inactive) | – |
| Cc1cccc(-c2nnc(SCC(=O)O)n2Cc2ccccc2)c1 | 6.79% [at 10.4 µM] (inactive) | – |
| O=C(CSc1cccc[n+]1[O-])c1ccc(-c2ccccc2)cc1 | -21.3% (inactive) | – |
| C=C(C)CNC(=S)N/N=C/c1ccccc1OCC(=O)O | -11.7% (inactive) | – |
| Cc1cnc(NC(=O)c2ccccn2)s1 | -23.9% [at 10.4 µM] (inactive) | – |
| Cc1cc(C)c2c(=O)[nH]c(SCC(=O)Nc3ccc(Br)cc3)nc2n1 | -5.41% (inactive) | – |
| O=C1CCCN1CCCNC(=S)Nc1ccc(F)c(Cl)c1 | -14.2% (inactive) | – |
| CNC(=S)N/N=C/c1ccc(N2CCOCC2)s1 | -8.92% [at 10.4 µM] (inactive) | – |
| O=S(=O)(c1ccc(NC(=S)NN=C(C2CC2)C2CC2)cc1)N1CCOCC1 | -9.73% [at 10.4 µM] (inactive) | – |
| Cc1csc(NC(=O)CN2CCCCCC2)n1 | 1.38% [at 10.4 µM] (inactive) | – |
| Cc1cc(C)nc(N/N=C/c2ccc([N+](=O)[O-])o2)n1 | – | 3.16 µM (active) |
| O=C(NC(=S)Nc1ncccn1)c1ccccc1Br | -26.3% [at 38.3 µM] (inactive) | – |
| COc1ccc(OC)c(Nc2nc(-c3ccc(O)c(O)c3)cs2)c1 | -10.8% [at 10.4 µM] (inactive) | – |
| O=C(CN1C(=O)COc2ccccc21)Nc1ccc(F)cc1 | -19.4% [at 38.3 µM] (inactive) | – |
| Cn1nnc(NC(=S)NC(=O)c2ccccc2)n1 | -3.64% [at 38.3 µM] (inactive) | – |
